Data from PubChem BioAssay (NCATS).
Results filed as inconclusive are left out. Activity calls are given as the source filed them. Calls follow the shape of the dose curve; as a rule, active = well fitted cell-killing curve with a large enough effect; inconclusive = small, poorly fitted or top-dose-only effect, or effect the other way; inactive = flat fitted curve, though single readings scatter.

Key:
Assay in all cases: Primary qHTS to identify gynecologic anti-cancer compounds using libraries of approved drugs and bioactive compounds (AID 1345084); also: nearly all actives have a fitted effect of over 55% in size
[1] = system: C33A; settings: Gynecologic cancer cell panel viability, ATPlite luminescence, 48 h; series mostly up to 57.5 µM
Summary of the method: (§1)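 Five-point cytotoxicity, 48 h drug exposure at 37 C, 5% CO2, on cells seeded 16 h beforehand. ATP content read by ATPlite luminescence.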

[2] = system: CAOV3; settings: Gynecologic cancer cell panel viability, ATPlite luminescence, 48 h; series mostly up to 57.5 µM
Summary of the method: as §1

[3] = system: CASKI; settings: Gynecologic cancer cell panel viability, ATPlite luminescence, 48 h; series mostly up to 57.5 µM
Summary of the method: as §1

[4] = system: Es-2; settings: Gynecologic cancer cell panel viability, ATPlite luminescence, 48 h; series mostly up to 57.5 µM
Summary of the method: as §1

[5] = system: HeLa; settings: Gynecologic cancer cell panel viability, ATPlite luminescence, 48 h; series mostly up to 57.5 µM
Summary of the method: as §1

[6] = system: Hek293T; settings: Gynecologic cancer cell panel viability, ATPlite luminescence, 48 h, control line for the selectivity index; series mostly up to 57.5 µM
Summary of the method: as §1

[7] = system: JEG-3; settings: Gynecologic cancer cell panel viability, ATPlite luminescence, 48 h; series mostly up to 57.5 µM
Summary of the method: as §1

[8] = system: OV90; settings: Gynecologic cancer cell panel viability, ATPlite luminescence, 48 h; series mostly up to 57.5 µM
Summary of the method: as §1

[9] = system: SKOV3; settings: Gynecologic cancer cell panel viability, ATPlite luminescence, 48 h; series mostly up to 57.5 µM
Summary of the method: as §1

[10] = system: Tov-21-G; settings: Gynecologic cancer cell panel viability, ATPlite luminescence, 48 h; series mostly up to 57.5 µM
Summary of the method: as §1

[11] = system: Tov112D; settings: Gynecologic cancer cell panel viability, ATPlite luminescence, 48 h; series mostly up to 57.5 µM
Summary of the method: as §1

[12] = system: PA-1; settings: Gynecologic cancer cell panel viability, ATPlite luminescence, 48 h; series mostly up to 57.5 µM
Summary of the method: as §1
% is scaled to controls: 0 for no effect and ±100 for the full control effect.

C/C=C(/C)C(=O)O[C@@H]1C[C@@H](OC(=O)CC(C)C)C2(C)C3C(=O)C=C(C)C2C3C1(C)C (stereo partly specified)
inactive: Potency [1] | Potency [2] | Potency [3] | Potency [4] | Potency [5] | Potency [6] | Potency [7] | Potency [8] | Potency [9] | Potency [10] | Potency [11]

CC(=O)O[C@@H]1[C@@H](OC(C)=O)[C@H](C)O[C@@H](O[C@H]2[C@@H]3C=CO[C@@H](O[C@@H]4O[C@H](CO)[C@@H](O)[C@H](O)[C@H]4O)[C@@H]3[C@@]3(CO)O[C@@H]23)[C@@H]1OC(=O)/C=C/c1ccccc1
inactive: Potency [1] | Potency [2] | Potency [3] | Potency [4] | Potency [5] | Potency [6] | Potency [7] | Potency [8] | Potency [9] | Potency [11]

O=c1[nH]c2ccc(C#CCN3CCC(Cc4ccccc4)CC3)cc2[nH]1
inactive: Potency [1] | Potency [2] | Potency [3] | Potency [4] | Potency [5] | Potency [6] | Potency [7] | Potency [8] | Potency [9] | Potency [10] | Potency [11]

COc1ccc(C2=NC(c3ccc(Cl)cc3)C(c3ccc(Cl)cc3)N2C(=O)N2CCNC(=O)C2)c(OC(C)C)c1 (stereo unspecified)
inactive: Potency [1] | Potency [2] | Potency [3] | Potency [4] | Potency [5] | Potency [6] | Potency [7] | Potency [8] | Potency [11]

CC(C)(O)c1ccn2c(-c3ccc(F)c(-c4ccc(F)cc4C#N)c3)cnc2c1F
inactive: Potency [1] | Potency [2] | Potency [3] | Potency [4] | Potency [5] | Potency [6] | Potency [7] | Potency [8] | Potency [9] | Potency [10] | Potency [11]

C[C@@H]1O[C@@H](O[C@H]2CC[C@@]3(C)C(CC[C@]4(C)C3CC=C3[C@@H]5CC(C)(C)CC[C@]5(C(=O)O[C@@H]5O[C@H](CO)[C@@H](O)[C@H](O)[C@H]5O)CC[C@]34C)[C@]2(C)CO)[C@H](O)[C@H](O[C@@H]2O[C@H](CO)[C@@H](O)[C@H](O)[C@H]2O)[C@H]1O (stereo partly specified)
inactive: activity change, negative = cytotoxicity [1] -20.9% [at 11.6 µM] | activity change, negative = cytotoxicity [2] -0.291% [at 11.6 µM] | activity change, negative = cytotoxicity [3] -6.26% [at 11.6 µM] | activity change, negative = cytotoxicity [4] -0.79% [at 11.6 µM] | activity change, negative = cytotoxicity [5] -1.56% [at 11.6 µM] | activity change, negative = cytotoxicity [6] -6.15% [at 11.6 µM] | activity change, negative = cytotoxicity [7] -9.27% [at 11.6 µM] | activity change, negative = cytotoxicity [8] -0.517% [at 11.6 µM] | activity change, negative = cytotoxicity [9] 8.14% [at 11.6 µM] | activity change, negative = cytotoxicity [10] -24% [at 11.6 µM] | activity change, negative = cytotoxicity [11] 1.58% [at 11.6 µM]

C=C1C(=O)OC[C@@H]1C/C=C(\C)CC1CC(C)C(=O)O1 (stereo partly specified)
inactive: Potency [1] | Potency [2] | Potency [3] | Potency [4] | Potency [5] | Potency [6] | Potency [7] | Potency [8] | Potency [10] | Potency [11]

O=C(NCCCN1CCOCC1)c1cnn2c(-c3ccccc3)cc(-c3ccccc3)nc12
inactive: Potency [1] | Potency [2] | Potency [3] | Potency [4] | Potency [5] | Potency [6] | Potency [7] | Potency [8] | Potency [9] | Potency [10] | Potency [11]

CC1(CO)CC(O)[C@]2(C(=O)O)CCC34CC3(C=CC3[C@]5(C)C(CC[C@]34C)C(C)(CO)[C@@H](O)[C@H](O)[C@@H]5O)C2C1 (stereo partly specified)
inactive: Potency [1] | Potency [2] | Potency [3] | Potency [4] | Potency [5] | Potency [6] | Potency [7] | Potency [8] | Potency [9] | Potency [10] | Potency [11]

COc1ccc(CCc2nc3cc(-c4c(C)noc4C)ccc3n2CC(C)N2CCOCC2)cc1Cl (stereo unspecified)
inactive: Potency [1] | Potency [2] | Potency [3] | Potency [4] | Potency [5] | Potency [6] | Potency [7] | Potency [8] | Potency [10] | Potency [11]

O=C1COC2(CCN(S(=O)(=O)c3ccc(-c4ccc5cccnc5c4)cc3)CC2)CN1C1CC1
inactive: Potency [1] | Potency [2] | Potency [3] | Potency [4] | Potency [5] | Potency [6] | Potency [7] | Potency [12] | Potency [9] | Potency [10] | Potency [11]

C=C1CCC2[C@](C)(CCC[C@@]2(C)C=O)[C@H]1CC/C(C)=C/CO (stereo partly specified)
inactive: Potency [1] | Potency [2] | Potency [3] | Potency [4] | Potency [5] | Potency [6] | Potency [7] | Potency [8] | Potency [9] | Potency [10] | Potency [11]

O=C(OC1CN2CCC1CC2)N1CCc2ccccc2C1c1ccccc1 (stereo unspecified)
inactive: Potency [1] | Potency [2] | Potency [3] | Potency [4] | Potency [5] | Potency [6] | Potency [7] | Potency [12] | Potency [9] | Potency [10] | Potency [11]

COC1=CC(=O)O/C1=C(/OC)[C@@H]1O[C@H]1c1ccccc1
inactive: Potency [1] | Potency [2] | Potency [3] | Potency [4] | Potency [5] | Potency [6] | Potency [7] | Potency [8] | Potency [9] | Potency [10] | Potency [11]

CCNC1(C(N)=O)CN(c2nc(C)nc3c(-c4ccc(Cl)cc4)c(-c4ccccc4Cl)nn23)C1
inactive: Potency [1] | Potency [2] | Potency [3] | Potency [4] | Potency [5] | Potency [6] | Potency [7] | Potency [12] | Potency [9] | Potency [10] | Potency [11]

CN1CCN(c2ccc(Nc3cc(-c4cccc(-n5ccc6cc(C7CC7)cc(F)c6c5=O)c4CO)cn(C)c3=O)nc2)CC1
inactive: Potency [1] | Potency [2] | Potency [3] | Potency [4] | Potency [5] | Potency [6] | Potency [7] | Potency [8] | Potency [9] | Potency [10] | Potency [11]
